Results taken from ChEMBL document CHEMBL4513216, “Probing the Open Global Health Chemical Diversity Library for Multistage-Active Starting Points for Next-Generation Antimalarials” (ACS Infect Dis, 2020).
About 8,600 (12%) of roughly 69,000 compounds showed an effect of 50% or more. What follows is part of a selection rich in strong results, with near analogues and random picks from the rest.

Each compound was assayed on Plasmodium berghei (assay: Screen against P. berghei liver stage (PbLuc), transformed with Luciferase, at 10uM). Conditions: tested at 10 uM.
Type: functional, HepG2
`CN(C)c1ncc(-c2ccc(NC(=O)[C@@H]3CCCCN3)cc2)cn1` gave an INHIBITION of 1.11%. `COc1cccc(CN2CCCC2c2ccc[nH]2)c1` (centres undefined) gave an INHIBITION of 62.6%. In the case of `Cn1nc(C2CNCCO2)cc1CCOc1ccc(Cl)cc1` (centres undefined), the INHIBITION was 16.5%. For `CCCn1ncc(CN2CCCC(C(=O)c3ccc(Cl)cc3C)C2)c1C` (centres undefined), the INHIBITION was 73%. In the case of `Cc1ccn2cc(C(=O)N3CCCC(Cn4cc(CO)nn4)C3)nc2c1` (centres undefined), the INHIBITION was 36.7%. With `CC(=O)N1CCn2c(nnc2C2CCCCN2C(C)=O)C1` (centres undefined) the INHIBITION was -55%. `CNc1ncc(CN(C)C(=O)[C@@]23CNC[C@@H]2CN(C(=O)C2CC2)C3)cn1` showed an INHIBITION of -149%. `CCOCC(O)CN1CCN(C(=O)c2ccc(C)nc2)CC1` (centres undefined) was tested, and the INHIBITION was 24.2%. In the case of `CCn1c(CN2CCCC(O)(c3ccc(F)cc3)CC2)cnc1SC` (centres undefined), the INHIBITION was 51.1%. In the case of `CC(=O)N1CCC2(CC1)CN(C)CC[C@H]2C(F)(F)F`, the INHIBITION was -22.1%. `CN(C)C(=O)CO[C@@H]1CN(Cc2ccccc2F)[C@@H]2CCCO[C@@H]21` was tested, and the INHIBITION was -1.83%. `Cc1ncccc1CNc1ccc(OCCO)nc1` showed an INHIBITION of -89.9%. For `CCn1ncc(CN2CCCC(n3c(=O)oc4ccccc43)C2)c1C` (centres undefined), the INHIBITION was 4.7%. `Cc1nc(CCNC(=O)C2CCN(C(C)C)CC2)sc1Cl` gave an INHIBITION of -3.72%. Work on `Nc1nccc(C2CCN(CC3CC3)C2)n1` (centres undefined) yielded an INHIBITION of 20.2%. `CN(CCCOc1ccccc1)Cc1nccn1C` gave an INHIBITION of 20.5%. In the case of `CCn1cnnc1CNC(=O)NC(C)c1cccs1` (centres undefined), the INHIBITION was 31%. Work on `Cc1nc(C2CCCN2C(=O)Cc2ccc3c(c2)OCO3)nc(O)c1C` (centres undefined) yielded an INHIBITION of 22%. In the case of `CN(C)[C@@H]1CN(Cc2ccccn2)C[C@H]1c1cn(C)c2ccccc12`, the INHIBITION was 13.55%. In the case of `CCc1ncc(CN2CCOC(Cc3cccc(F)c3)C2)cn1` (centres undefined), the INHIBITION was 56.1%. `O=c1[nH]c(-c2ccncc2)ncc1-c1ccnc(N2CCOCC2)n1` was tested, and the INHIBITION was 18.9%. `Cc1ncsc1C(=O)NCC1CCC2(CCNCC2)CO1` (centres undefined) was tested, and the INHIBITION was -10.9%. With `O=C1COc2cc(C(=O)NS(=O)(=O)c3cccc(Cl)c3)ccc2N1` the INHIBITION was 47%. Work on `Cc1ccc(C(CNC(=O)NCc2ccccn2)N2CCOCC2)o1` (centres undefined) yielded an INHIBITION of 11.783%. With `CNc1ccnc(NCCSc2nccn2C)n1` the INHIBITION was 44.3%. For `O=C(NCc1ccccn1)[C@H]1COC[C@H]2CN(c3ncccn3)C[C@H]21`, the INHIBITION was 41%. `Cc1ccc(C(C)(O)CNC(=O)NCCc2ccc3c(c2)CCO3)o1` (centres undefined) showed an INHIBITION of 23.2%. Work on `Cc1ccc(C(=O)N2CCCC(CNS(C)(=O)=O)C2)o1` (centres undefined) yielded an INHIBITION of 26.4%. `COCCn1ccc(NCc2scnc2C)n1` was tested, and the INHIBITION was 17.7%. `c1ccn(Cc2noc3c2CN(Cc2ccsc2)CC3)c1` was tested, and the INHIBITION was 49.1%. `Cn1ccc2c(NC(=O)Cn3ncc4c(c3=O)CCCC4)cccc21` was tested, and the INHIBITION was 74.1%. For `Cc1cc(N2CCC3(CCCN(CCO)C3=O)C2)nc(C)c1C#N` (centres undefined), the INHIBITION was 38%. Work on `COCC(=O)N1C[C@H]2CCC[C@@]2(COC)C1` yielded an INHIBITION of 85.2%. `CCc1nc(C)c(CN2CCOC(Cc3ccccc3Cl)C2)[nH]1` (centres undefined) showed an INHIBITION of 24.2%. Work on `CSCCN1CCC(NC(=O)c2cccc(C3CCCNC3)c2)CC1` (centres undefined) yielded an INHIBITION of 50.8%. For `COCC(=O)NCc1cc(=O)n2c(n1)CN(C)CCC2`, the INHIBITION was 59.3%. `Cc1ccc(CNCC2CNc3cc(C)nn3C2)cn1` (centres undefined) gave an INHIBITION of 33.35%. In the case of `CN1CCO[C@@H]2CN(C(=O)c3ccc4[nH]ccc4c3)CC[C@@H]2C1`, the INHIBITION was 43%. With `COCC1CN(Cc2ccc(OC)cc2)S(=O)(=O)c2cnccc2O1` (centres undefined) the INHIBITION was 13.9%. In the case of `Cc1c(-c2cc(C(F)F)nc3sc(C(N)=O)c(N)c23)cnn1C`, the INHIBITION was -17.2%. Work on `CCOc1nn(CC)cc1-c1nnc(SCC)n1C` yielded an INHIBITION of 15%. `C[C@@H]1CN(CCc2ccccc2)C[C@]12CCN(CC(=O)N(C)C)C2=O` gave an INHIBITION of -29.5%. `COc1cccc(CNC(=O)CCC2=Nc3ccccc3S(=O)(=O)N2)c1` showed an INHIBITION of 57%. `COCCN1CCc2ncnc(N(C)C)c2CC1` was tested, and the INHIBITION was 33.5%. For `CN1CSC[C@H]1C(=O)N1CCC(Cc2ccccc2F)CC1`, the INHIBITION was -40.6%. `CC(C(=O)NCc1ccc2c(c1)OCCO2)n1cncn1` (centres undefined) was tested, and the INHIBITION was 46.6%. `CNC(=O)COc1ccc(CNc2c(Cl)cccc2C#N)cc1` was tested, and the INHIBITION was 60.1%. Compound `Cc1cc(C)nc(NCCCC(=O)NCCn2ccc3ccccc32)n1` has an INHIBITION of 28.5%. With `Cc1nonc1C1CCCN1C(=O)c1cn2ccsc2n1` (centres undefined) the INHIBITION was -16.6%. In the case of `CN(C)CCN1C(=O)CCC12CCCN(C(=O)C1CC=CC1)CC2` (centres undefined), the INHIBITION was -38.1%. `CCOC(=O)CCNC(=O)N1CCCC(CNC(=O)c2ccco2)C1` (centres undefined) showed an INHIBITION of 15.7%. `CCN1CCC2(CC1)CC(NC(=O)c1csnn1)c1ccccc1O2` (centres undefined) was tested, and the INHIBITION was 41.2%. With `CCN1CCN(c2ncc3c(=O)n(Cc4ccco4)ccc3n2)CC1` the INHIBITION was 67.5%. `COc1cc(C)c(C)cc1S(=O)(=O)N(C)CC(=O)Nc1ccon1` gave an INHIBITION of 27.4%. Compound `O=C(Cc1ccsc1)N1CCC(c2ccncc2)CC1` has an INHIBITION of 45.2%. `Cc1cc(NC(=O)CNC2CCc3ncnn3C2)no1` (centres undefined) gave an INHIBITION of 17.4%. For `CCCc1nc(N2CCCCCC2)c2c(n1)c(C)nn2CC`, the INHIBITION was 78.4%. Compound `Cc1cc(CN2Cc3ccccc3CC2c2nnc(C)o2)no1` (centres undefined) has an INHIBITION of 7.67%. `COc1ccccc1[C@@H]1CN(Cc2ccncc2)C[C@H]1C(=O)O` gave an INHIBITION of -21.8%. `Cc1nccn1C1CCCN(C(=O)c2cc(Cl)c3c(c2)OCO3)C1` (centres undefined) gave an INHIBITION of -15.5%. For `CNC(=O)[C@H]1C[C@@H]2CN(C(=O)c3cccnc3)C[C@@H]2N1S(C)(=O)=O`, the INHIBITION was 10.5%. Work on `O=C1COc2cc(C(=O)N3CCCC(n4cccn4)C3)ccc2N1` (centres undefined) yielded an INHIBITION of -24.2%. `COc1cccc(CNC(C)C)c1OCc1ccc(C)cc1` showed an INHIBITION of 5.46%. Compound `CC1N(C)C(=O)COC12CCN(Cc1nccs1)CC2` (centres undefined) has an INHIBITION of 69.7%. For `Cc1ccc(Cn2nc(C)c3c(C(=O)O)c(Cl)c(C4CC4)nc32)cc1`, the INHIBITION was 31.7%. `COc1ccc(S(=O)(=O)NCCC(=O)NCc2ccoc2)cc1OC` was tested, and the INHIBITION was 3.77%. `CCOCC1CN(Cc2ccc(OC)cc2)Cc2nn(CC3CC3)cc21` (centres undefined) gave an INHIBITION of 33%. `Cc1cc2[nH]c(=O)c(=O)[nH]c2cc1S(=O)(=O)NC1CCCCC1` showed an INHIBITION of -27.7%. `CN1CCN(c2nc(-c3cnn(C)c3)cs2)CC1` showed an INHIBITION of -1.45%.
